Out of some 310,000 compounds screened, about 14,000 (4.5%) showed an effect of 50% or more. The effect is printed as a negative number. The entries come from a sample that favours strong results as a whole.
Target: human ether-à-go-go-related gene (hERG) potassium channel (human, UniProt Q12809)
Test: primary screen, population patch clamp on CHO cells stably expressing hERG; higher = less effect of the substance
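Further: peak tail current of the secondary pulse compared with the same well before compound.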

human ether-à-go-go-related gene (hERG) potassium channel, sequence (Q12809 whole entry, looked up): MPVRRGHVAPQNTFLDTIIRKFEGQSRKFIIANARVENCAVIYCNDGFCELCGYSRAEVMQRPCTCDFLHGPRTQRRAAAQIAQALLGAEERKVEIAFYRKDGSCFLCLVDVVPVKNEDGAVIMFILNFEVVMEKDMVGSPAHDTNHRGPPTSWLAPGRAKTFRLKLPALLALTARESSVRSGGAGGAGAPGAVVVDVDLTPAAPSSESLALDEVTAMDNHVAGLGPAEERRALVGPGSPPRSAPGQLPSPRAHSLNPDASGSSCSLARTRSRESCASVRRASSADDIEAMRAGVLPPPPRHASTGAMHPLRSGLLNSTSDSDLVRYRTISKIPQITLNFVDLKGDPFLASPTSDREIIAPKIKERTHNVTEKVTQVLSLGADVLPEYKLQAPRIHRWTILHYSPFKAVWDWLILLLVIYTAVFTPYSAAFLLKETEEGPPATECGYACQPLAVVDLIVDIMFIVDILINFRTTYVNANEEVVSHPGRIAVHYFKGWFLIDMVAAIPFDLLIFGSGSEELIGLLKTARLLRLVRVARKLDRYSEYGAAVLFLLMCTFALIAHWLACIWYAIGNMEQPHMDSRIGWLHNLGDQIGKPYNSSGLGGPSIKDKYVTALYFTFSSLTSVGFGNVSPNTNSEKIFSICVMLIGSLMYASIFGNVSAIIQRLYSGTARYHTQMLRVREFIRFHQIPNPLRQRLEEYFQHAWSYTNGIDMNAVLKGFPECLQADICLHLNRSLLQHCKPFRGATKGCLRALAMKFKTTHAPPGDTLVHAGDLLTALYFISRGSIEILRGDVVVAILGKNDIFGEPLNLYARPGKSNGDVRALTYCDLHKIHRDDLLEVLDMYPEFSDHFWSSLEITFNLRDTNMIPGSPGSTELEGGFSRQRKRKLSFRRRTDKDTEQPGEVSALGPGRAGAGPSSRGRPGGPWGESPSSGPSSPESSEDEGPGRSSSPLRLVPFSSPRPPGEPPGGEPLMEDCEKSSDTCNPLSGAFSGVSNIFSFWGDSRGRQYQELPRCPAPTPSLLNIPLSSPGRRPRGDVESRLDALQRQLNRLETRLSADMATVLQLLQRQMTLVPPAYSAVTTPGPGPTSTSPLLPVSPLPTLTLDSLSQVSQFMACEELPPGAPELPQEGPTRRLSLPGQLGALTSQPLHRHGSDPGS

SMILES	hERG current change (%, negative = inhibition) at 10uM [%]
O=C(Nc1ncccn1)C1=C(O)c2ccccc2S(=O)(=O)N1Cc1ccccc1	22.8
O=C(O)CCC(=O)Nc1sc2c(c1C(=O)NC1CCCC1)CCCC2	5.76
COc1ccc(C2C(C#N)=C(N)OC3=C2C(=O)CC(C)(C)C3)cc1Cn1cc([N+](=O)[O-])cn1 (stereo not drawn)	-6.92
Cc1nc(N2CCN(Cc3nc4ccccc4[nH]3)CC2)c2oc3ccccc3c2n1	-52.1
CCN1CCN(C(=O)c2cc3c(s2)-c2ccccc2S(=O)(=O)C3)CC1	-11.2
CCC(Cc1c(I)cc(I)c(N)c1I)C(=O)O (stereo not drawn)	-0.155
N#CCCN1CCN(S(=O)(=O)c2ccc(S(=O)(=O)NC3CCCC3)cc2)CC1	-9.4
c1ccc(-n2nnnc2Cc2nnnn2-c2ccccc2)cc1	50.3
Cc1cccc(NC(=O)COC(=O)CCCC2=NS(=O)(=O)c3ccccc3N2)c1	10.7
Cn1c(=O)[nH]c(=O)c2c1nc(CN1CCOCC1)n2Cc1ccccc1	-15.7
CN1c2ccccc2-c2nc3ccccc3n2C1c1ccco1 (stereo not drawn)	-15.3
O=C(CCN1C(=O)C2C3CCC(C3)C2C1=O)OCC(=O)c1ccc(Cl)cc1 (stereo not drawn)	-53.2
CC(C)(C)c1ccc(/C=N/Nc2nncn2N)cc1	-21.5
COc1ccc(C(=O)CN2CCN(S(=O)(=O)c3cccc([N+](=O)[O-])c3)CC2)cc1	-112
CSCC[C@H](NC(=O)c1nn(C)c(=O)c2ccccc12)c1nc2ccccc2[nH]1	-3.07
Nc1nc2ccc(C(=O)Nc3ccccc3)cc2s1	7.6
Cn1c(CN2CCCC2)nc2cc(NC(=O)COc3ccc([N+](=O)[O-])cc3)ccc21	-38.6
Cc1ccc(NC2CCCN(C(=O)c3ccoc3C)C2)cc1C (stereo not drawn)	-1.68
COc1cccc(N2CCN(C(=O)c3ccc(CS(=O)Cc4ccccc4Cl)o3)CC2)c1 (stereo not drawn)	-70.7
COc1ccc(NC(=O)C2CCN(C(=O)c3ccco3)CC2)c(OC)c1	22.3
Cl.OC(CN1C2=NCCCN2c2ccccc21)c1ccc(Cl)cc1 (stereo not drawn)	-75.9
CC1(C)N([O-])C(c2cccs2)=C[N+]1=O	-7.12
CCOc1ccc(NC(=O)CN2CCN(CC(=O)Nc3ccc(Cl)c(C(F)(F)F)c3)CC2)cc1	-57

SMILES	hERG current change (%, negative = inhibition) at 10uM [%]
CCCN(CCC)CC(O)CN(c1ccccc1)S(=O)(=O)c1ccc(C)cc1 (stereo not drawn)	-80.3
CN1CCN(c2ccc(NC(=O)COc3ccccc3Cl)cc2)CC1	-29.2
CCCCCCCCNC(=O)CCNC(=O)c1ccc(C(C)(C)C)cc1	8
Cc1ccccc1NC(=O)NCC1CCN(C(=O)OC(C)(C)C)CC1	-19.6
Cc1ccc(NC(=O)c2ccc(Cl)c(S(=O)(=O)N3CCCCC3)c2)nc1	-23.4
O=C(CCC1N=C2c3ccccc3N=C(SCc3ccc(Cl)cc3)N2C1=O)NCc1ccco1 (stereo not drawn)	-52
CC(C)c1ccc(NC(=S)NN(c2ccccc2)c2ccccc2)cc1	12.7
CCCCOP(=O)(c1ccc(N(C)C)cc1)C(O)c1ccc(N(C)C)cc1 (stereo not drawn)	-5.3
CCOC(=O)c1cc2oc(C)cc2n1CC(=O)OC1CCCCC1	-5.5
Cc1nc2ccccc2nc1OCC(=O)Nc1cc(C(F)(F)F)ccc1N1CCOCC1	0.222
CCOc1cc(-c2noc(CCC(=O)NCCc3ccccc3)n2)ccc1OC	1.79
Cc1ccccc1-c1nc(CS(=O)CC(=O)NCCN2CCN(Cc3ccccc3)CC2)c(C)o1 (stereo not drawn)	-58.7
CCOc1ccc(CN2CCN(c3ncnc4scc(-c5ccccc5)c34)CC2)cc1	-75.3
Cc1cc(NC(=O)Nc2ccc(Cl)cc2)n(C(C)(C)C)n1	17.7
CN1/C(=C\C(=O)c2cccc([N+](=O)[O-])c2)Sc2ccccc21	10.8
CCN1C(=O)CC(NCc2ccc3c(c2)OCO3)C1=O (stereo not drawn)	-9.23
COc1ccc(-c2cc(C#N)nc(N3CCN(c4ccccc4)CC3)n2)cc1	3.41
CN1CCN(c2nc(Nc3ccc(F)cc3)nc(Nc3ccc(F)cc3)n2)CC1	-60.5
O=C(CSc1ccc(Cl)cc1Cl)N1CCC(c2nc3ccccc3s2)CC1	-14.5
CCOc1ccc(NC(=O)CN2CCN(c3ccc(F)cc3)CC2)cc1	-22.2
O=C(NCC1CC1)c1ccccc1Cl	11.6
Nc1nc(NC(=O)/C=C/c2ccccc2)nn1-c1ccccc1	-32.6

Source: article PMC4336329 (PLoS ONE, 2015)
